Source: PubChem
Keap1-Nrf2 PPI: disrupts human Keap1 binding to Nrf2 peptide; Keap1 Kelch-Nrf2 peptide fluorescence polarization, 1536-well; Q14145; inhibition, % at 9.4 µM; actives 0.15% (n = 340,000); in the data active means inhibition above about 12%;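 further: human Keap1 Kelch domain with fluorescein labeled Nrf2 9mer peptide probe; 0% = neutral control wells and 100% = peptide positive control; higher means more block of Keap1 binding to Nrf2 peptide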
Target sequence (Q14145 whole entry, looked up, the tested form may be a part): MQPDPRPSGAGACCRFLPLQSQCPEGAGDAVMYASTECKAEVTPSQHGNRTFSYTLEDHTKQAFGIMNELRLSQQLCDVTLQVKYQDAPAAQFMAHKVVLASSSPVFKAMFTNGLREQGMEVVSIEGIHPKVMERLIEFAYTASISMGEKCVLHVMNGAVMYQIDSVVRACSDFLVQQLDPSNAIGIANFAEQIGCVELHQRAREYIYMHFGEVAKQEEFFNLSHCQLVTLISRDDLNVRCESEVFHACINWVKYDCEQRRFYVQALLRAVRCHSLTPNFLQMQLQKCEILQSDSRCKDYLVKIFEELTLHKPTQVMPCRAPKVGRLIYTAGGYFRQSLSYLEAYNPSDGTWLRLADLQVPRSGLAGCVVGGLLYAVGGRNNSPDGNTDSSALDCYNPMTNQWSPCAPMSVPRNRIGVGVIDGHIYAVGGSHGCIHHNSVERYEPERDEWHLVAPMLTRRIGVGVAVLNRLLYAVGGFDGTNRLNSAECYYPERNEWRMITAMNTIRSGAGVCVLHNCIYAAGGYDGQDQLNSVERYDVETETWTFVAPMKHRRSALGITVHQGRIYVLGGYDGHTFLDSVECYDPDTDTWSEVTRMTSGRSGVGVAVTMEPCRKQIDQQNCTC
C-LANA FP: blocks KSHV LANA C-terminal domain binding to DNA; MBP-C-LANA/FAM-LBS DNA binding, fluorescence polarization; inhibition, % at 9 µM; actives 0.078% (n = 340,000); AID 504423;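 active means highest replicate inhibition at or above 60% at 9 µM, even if other replicates fall short; inactive means all replicates below 60% inhibition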;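 further: 0% = neutral control wells and 100% = 4 µM acridine orange control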
eLon inh: inhibitors of E. coli Lon protease; P0A9M0; purified E. coli Lon protease, fluorescence polarization; inhibition, % at 7.94 µM; actives 0.42% (n = 360,000); AID 602123; in the data active means inhibition above about 13%, passing the limit was not always enough;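 further: 0% = enzyme with probe and DMSO and 100% = no enzyme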
LANA-H2A inh: blocks KSHV LANA binding to histone H2A/H2B; cell-free LANA-H2A/H2B peptide, fluorescence polarization; inhibition, % (test concentration not listed); actives 0.6% (n = 320,000); AID 2629; in the data active means inhibition mostly above about 10%, no sharp cut-off; inactive means mostly below about 6.7%
EBV gp42 inh: EBV gp42 inhibition; Fluorescence polarization binding assay, mP read-out; inhibition, % (tested at 21.74 µM); actives 0.42% (n = 220,000); in the data active means inhibition above about 50%
GLD-1 RNA inh: GLD-1-TGE RNA interaction inhibition (C. elegans). Q17339. actives 0.44% (n = 320,000). inhibition, % at 5.96 µM. purified GLD-1 + fluorescein TGE RNA, fluorescence polarization;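 active means percent inhibition above a per-plate cutoff, the plate mean of test compounds plus 3 SD, cut at about 30% in these data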;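 further: 0% = DMSO wells with GLD-1 and probe and 100% = wells lacking GLD-1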
* = called active by the depositor; / = no result given; + = active, no number. An excerpt weighted towards active compounds, which were near 1.5% of everything screened.

SMILES	Keap1-Nrf2 PPI	C-LANA FP	eLon inh	LANA-H2A inh	EBV gp42 inh	GLD-1 RNA inh
COc1ccc(-c2noc(CCC(=O)NC3CCCCCC3)n2)cc1OC	/	/	-1	/	/	/
NC(=S)Nc1cc2ccccc2c2ccccc12	2	1	10	6	-2	6
COc1ccc(C(NC(C)=O)c2cc(Cl)c3cccnc3c2O)cc1 (stereo unspecified)	-5	3	3	-6	/	-3
CC1=Nc2ccc(C)c3nc(C)cc(c23)N1c1ccc(C)cc1	6	-1	-10	0	-16	-5
CCN(CC(=O)Nc1ccc(NC(C)=O)cc1)C(=O)c1ccc2c(c1)OCO2	3	1	9	22*	/	-1
COC(=O)CSc1nnc(CCc2ccccc2)n1C	-6	0	-1	11*	/	-1
CCOC(=O)C1(C)CCCN(C(=O)c2ccc(OC)cc2OC)C1 (stereo unspecified)	/	/	5	/	/	/
O=C(CSC1=NCCS1)NC(NC(=O)CSC1=NCCS1)c1ccccc1	-4	0	-3	16*	-15	-5
CC(Oc1ccc(Cl)cc1)C(=O)Nc1ccc(S(=O)(=O)Nc2nccs2)cc1 (stereo unspecified)	-6	-2	-3	3	/	3
CN(C(=O)CSc1ncnc2sccc12)C1CCCCC1	3	-3	-5	3	/	6
CSc1nsc(/C=C/Nc2ccc(O)cc2C)c1C#N	-5	1	5	2	-1	71*
COc1ccc(OC)c2nc3c(cc12)CCC3	-1	-2	-5	-1	/	32*
Nc1cc(N)nc(SCC(=O)Nc2ccccc2N2CCOCC2)n1	0	1	-9	14*	-22	2
C[C@@H]1O[C@@H]1P(=O)(O)O	-6	2	6	3	/	6
O=C(c1nc2ccc(Cl)cn2c1CN1CCC(CO)CC1)N1CCc2ccccc2C1	-1	-2	7	-4	/	7
Cc1ccc(NC(=O)CCCOc2ccccc2)cc1S(=O)(=O)N1CCOCC1	-5	-1	6	20*	/	6
CCn1c(CN2CCOCC2)nnc1SCC(=O)Nc1ccccc1C	-4	-1	13	127*	/	5
OC(C#CCN1CCCCCC1)(c1ccccc1)c1cccnc1 (stereo unspecified)	-1	6	-7	15*	-10	-6
O=C(CCCN1C(=O)/C(=C\c2cccs2)SC1=S)Nc1ccc(O)cc1C(=O)O	-7	0	-20	-1	/	-3
CCC(=O)Nc1ccc(C(=O)NNC(=O)c2ccc(C)cc2)cc1	0	-1	0	5	/	2
O=c1[nH]cnc2c1ncn2C1CCC(CO)O1 (stereo unspecified)	/	/	-7	/	/	/
CCCn1c(=N)c(C#N)cc2c(=O)n3cccc(C)c3nc21	/	/	/	2	0	-2
C[C@H]1O[C@H]1P(=O)(O)O	-4	1	-12	33*	-19	6
Cc1ccc(-c2cc(N)nc(-c3ccccc3)c2)cc1	-1	0	1	31*	/	-4
Cn1c(=NC(=O)C2=NNC(=O)CC2)sc2ccccc21	-4	0	-1	15*	-4	2
SMILES	Keap1-Nrf2 PPI	C-LANA FP	eLon inh	LANA-H2A inh	EBV gp42 inh	GLD-1 RNA inh
COCCc1ccc(OC2(C)CCN(Cc3ccc(OC)c4ccccc34)C2)cc1 (stereo unspecified)	/	/	-11	/	/	/
N#C/C(=C\c1ccccc1)C(=O)N(c1ccccn1)C1CCCCC1	-19	0	6	-4	3	-7
Cc1ccc(Sc2cc(C(=O)NCCCN(C)C)c3ccccc3n2)cc1	1	-1	12	2	/	69*
CCCCN(C(=O)CSc1nnc(-c2ccccc2OC)n1C)c1c(N)n(Cc2ccccc2)c(=O)[nH]c1=O	-6	1	6	+	-10	4
COc1ccc(OCCN2CCC(C(=O)NC(c3ccc(OC)cc3)c3ccccn3)CC2)cc1 (stereo unspecified)	/	/	-2	/	/	/
O=C(NCc1ccncc1)C(=O)NC1CC1	-4	1	8	+	-2	-1
COC(=O)COc1ccc(C2NC(=O)NC(c3ccccc3)=C2C(C)=O)cc1Br (stereo unspecified)	-2	1	-13	1	/	0
CSC1=NSC2=NC(=O)/C(=C/c3coc4ccccc4c3=O)C(=N)N12	-86	23	-372	0	74*	-58
CCN(CC)CCN(C(=O)c1ccc(S(=O)(=O)N(C)C2CCCCC2)cc1)c1nc2ccc(OC)cc2s1	1	0	-1	108*	/	7
COC(=O)c1ccccc1NC(=O)CCCN1C(=O)C(c2ccccc2)Oc2cccnc21 (stereo unspecified)	0	2	-4	5	/	2
CN(CC(=O)Nc1sccc1C#N)C1CCCCC1	0	2	9	-3	32	62*
CCCCN1C(=O)/C(=C/C=C2\N(C)c3ccccc3C2(C)C)SC1=S	/	/	/	-1	+	11
CC(C)C(C)NC(=O)COC(=O)c1cccc(C(=O)OCC(=O)NC(C)C(C)C)n1 (stereo unspecified)	-2	-1	9	4	-17	3
Cc1nn(-c2ccccc2)c(Cl)c1C(=O)NCC1CCCO1 (stereo unspecified)	-1	1	0	24*	/	5
CC1(C(=O)NS(=O)(=O)c2cccc(F)c2)CCN1C(=O)CC1CCCCC1 (stereo unspecified)	/	/	-5	/	/	/
COc1cccc(NC(=O)Nc2nnc([C@@H]3C[C@H](O)[C@@H](CO)O3)s2)c1	/	/	-16	/	/	/
COc1ccc(-n2c(N)c(C#N)c3ccc([N+](=O)[O-])cc3c2=O)cc1	-1	4	-1	1	52*	8
O=C([C@@H]1CCCN1C(=O)c1cccs1)N1CCN(S(=O)(=O)c2cccc(F)c2)CC1	5	1	-7	11*	/	1
Cc1c(CC(=O)O)c(=O)oc2cc(OCc3nn[nH]n3)ccc12	-3	3	-8	3	6	-6
COC(=O)c1ccc(N2C(c3cccc(OC)c3)=Cc3ccc(F)cc3C2c2c(C)[nH]c3ccccc23)cc1 (stereo unspecified)	/	/	4	/	/	/
CCCCNC(=O)CN1C(=O)c2cccc(N)c2C1=O	3	3	12	/	63*	/
CCn1cc(C(=O)NCc2ccccn2)c(=O)c2cc(S(=O)(=O)N3CCCCC3)ccc21	/	/	/	/	111*	/
